The text below walks through data of PubChem BioAssay (Tox21).

Experiment [1] deals with Estrogen receptor (Homo sapiens) (UniProt P03372). Nature of the experiment: qHTS assay to identify small molecule antagonists of the estrogen receptor alpha (ER-alpha) signaling pathway using the BG1 cell line in the presence of 0.1 nM 17-beta-estradiol (AID 1259244). Also: nearly all actives have a fitted effect of over 50% in size. Also: potency is read from the fitted curve at half-maximal effect. A digest of the protocol: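 Seeding of stripped-serum-adapted VM7Luc4E2 cells, 24 h attachment, compound transfer, then 0.1 nM final 17beta-estradiol; after 22 h incubation, ONE-Glo reagent and luminescence reading.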
(Quantitative high-throughput screening tests each substance at several concentrations.)

The nature of experiment [2]: qHTS assay to identify small molecule HDAC inhibitors (AID 1259364).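 Also: wild-type HCT-116 cells with endogenous class I/II HDAC activity; top concentration of the series differs between compounds; % is scaled to controls: 0 for no effect and ±100 for the full control effect; nearly all actives have a fitted effect of over 45% in size.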 A digest of the protocol: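 After a 2 hr compound incubation (37C, 5% CO2), HCT-116 cells seeded at 1,500/well the day before received HDAC-Glo reagent; signal read as luminescence after 30 min at room temperature.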
Experiment [3] can be described thus: qHTS assay to identify small molecule HDAC inhibitors - cell viability counter screen (AID 1259365). Also: series mostly up to about 92 µM; % is scaled to controls: 0 for no effect and ±100 for the full control effect; nearly all actives have a fitted effect of over 50% in size. A digest of the protocol:
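HCT-116 wild-type, overnight attachment; 2hr drug exposure, 37C; CellTiter-Glo luminescent ATP readout after 30min RT.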

Experiment [4] can be described thus: qHTS assay to identify small molecule agonists of the sonic hedgehog signaling (Shh) pathway - cell viability counter screen (AID 1259366). Also: nearly all actives have a fitted effect of over 50% in size. Also: potency is read from the fitted curve at half-maximal effect. A digest of the protocol: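 Compounds in DMSO were pin-transferred onto 3T3 Gli1-Luc cells that had settled 4hr; plates then stood 24hr at 37C and 5% CO2. One hour before the end, CellTiter-Fluor was added and fluorescence recorded.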

The nature of experiment [5]: qHTS assay to identify small molecule antagonists of the sonic hedgehog signaling (Shh) pathway - cell viability counter screen (AID 1259367). Also: nearly all actives have a fitted effect of over 55% in size. Also: potency is read from the fitted curve at half-maximal effect. A digest of the protocol:
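Conditioned medium drove Shh signaling in 3T3 Gli1-Luc cells exposed to compounds at 37C and 5% CO2. Viability was determined from CellTiter-Fluor fluorescence, with reagent incubated 1 hr after 23 hr of treatment.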

The nature of experiment [6]: qHTS assay to identify small molecule agonists of the sonic hedgehog signaling (Shh) pathway (AID 1259368; calls by dose curve;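 also: NIH/3T3-derived 3T3Gli1-Luc cells carrying a stable Gli1-driven firefly luciferase reporter; series mostly up to about 92 µM; % is scaled to controls: 0 for no effect and ±100 for the full control effect; nearly all actives have a fitted effect of over 15% in size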). A digest of the protocol:
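Stable NIH/3T3 Gli1-Luc reporter clone; 24 hr cpd exposure after a 4 hr settling period; luminescence endpoint.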

Experiment [7] can be described thus: qHTS assay to identify small molecule antagonists of the sonic hedgehog signaling (Shh) pathway (AID 1259369; calls by dose curve; also: nearly all actives have a fitted effect of over 45% in size; also: potency is read from the fitted curve at half-maximal effect). A digest of the protocol:
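Gli1 transcriptional reporter (firefly Luc) in NIH/3T3 background, conditioned-medium activated. 24hr exposure, luminescence endpoint.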

Experiment [8] is described as follows: qHTS assay to identify small molecule agonists of the androgen receptor (AR) signaling pathway in the presence of an antagonist - cell viability counter screen (AID 1259379). Also: nearly all actives have a fitted effect of over 25% in size. Also: potency is read from the fitted curve at half-maximal effect. A digest of the protocol:
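Counter screen for cell viability run in parallel with the AR agonist-mode luciferase assay. MDA-kb2 cells were co-treated with nilutamide (3.0uM final) and compounds, then incubated 16 hr at 37C, and CellTiter-Fluor fluorescence was measured.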

Experiment [9] is described as follows: qHTS assay to identify small molecule agonists of the estrogen receptor beta (ER-beta) signaling pathway - cell viability counter screen (AID 1259380). Also: nearly all actives have a fitted effect of over 30% in size. Also: potency is read from the fitted curve at half-maximal effect. A digest of the protocol: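 In this qHTS counter screen, HEK293T cells carrying an ER-beta/UAS beta-lactamase reporter, grown in 2% charcoal-stripped FBS, received compound for 16 hr; ATP-based CellTiter-Glo luminescence was then read after 30 min at room temperature.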

Experiment [10] can be described thus: qHTS assay to identify small molecule antagonists of the estrogen receptor beta (ER-beta) signaling pathway - cell viability counter screen (AID 1259382). Also: nearly all actives have a fitted effect of over 55% in size. Also: potency is read from the fitted curve at half-maximal effect. A digest of the protocol:
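HEK293T ER-beta-UAS-bla, 2% charcoal-stripped FBS; compounds + 1nM E2 16 hr 37C; CellTiter-Glo luminescence, 30 min RT.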

Experiment [11] has as its target Estrogen receptor (Homo sapiens) (UniProt P03372). Nature of the experiment: qHTS assay to identify small molecule agonists of the estrogen receptor alpha (ER-alpha) signaling pathway in the presence of an antagonist (AID 1259383; calls by dose curve; also: top concentration of the series differs between compounds; % is scaled to controls: 0 for no effect and ±100 for the full control effect; nearly all actives have a fitted effect of over 15% in size). A digest of the protocol: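 ER-alpha agonism measured under antagonist challenge: 10.0nM ICI-182,780 (final) plus compound, 15 concentrations, 22hr, VM7Luc4E2 ERE-luciferase cells. Read by luminescence.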

A short description of experiment [12]: qHTS assay to identify small molecule agonists or antagonists of the thyroid stimulating hormone receptor (TSHR) signaling pathway - wild type cell line counter screen (AID 1259384; calls by dose curve; also: % is scaled to controls: 0 for no effect and ±100 for the full control effect). A digest of the protocol: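 Wild-type HEK293 cells were plated 18 h at 37 C/5% CO2, pin-dosed with compound plus Ro20-1724 medium, held 30 min at room temperature, then given cAMP-d2 and anti-cAMP-cryptate; fluorescence was read after 1 h. Fifteen concentrations, triplicate.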

In experiment [13] the target is Thyrotropin receptor (Homo sapiens) (UniProt P16473). The experiment can be described thus: qHTS assay to identify small molecule antagonists of the thyroid stimulating hormone receptor (TSHR) signaling pathway (AID 1259385; calls by dose curve; also: nearly all actives have a fitted effect of over 20% in size; also: potency is read from the fitted curve at half-maximal effect). A digest of the protocol:
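TSHR-HEK293 cells were plated and held 18 h at 37C/5% CO2, then given compound plus Ro20-1724 and stimulated with TSH at 1.5 ng/mL final. After 30 min at room temperature, cAMP was detected with cAMP-d2/anti-cAMP-cryptate (1 h) by fluorescence.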

The target of experiment [14] is Progesterone receptor (Homo sapiens) (UniProt P06401). The experiment can be described thus: qHTS assay to identify small molecule agonists of the progesterone receptor (PR) signaling pathway (AID 1346784; calls by dose curve; also: % is scaled to controls: 0 for no effect and ±100 for the full control effect; nearly all actives have a fitted effect of over 30% in size). A digest of the protocol:
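Fluorescence from LiveBLAzer B/G FRET substrate cleavage (2 hr, RT) reported PR activation in PR-UAS-bla HEK 293T cells treated 16 hr at 37C/5% CO2 with compounds; medium contained 2% charcoal-stripped FBS.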

Experiment [15] can be described thus: qHTS assay to identify small molecule phospholipidosis (PLD) inducers (AID 1259344; active = well fitted curve in the direction sought with a large enough effect; an effect the other way counts as inactive or inconclusive; also: potency is read from the fitted curve at half-maximal effect; as to PLD induction: % is scaled to controls: 0 for no effect and ±100 for the full control effect). A digest of the protocol: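 After 4 h attachment on collagen I, HepG2 cells were dosed with compound alongside LipidTOX Red, kept 24 h at 37 C, fixed, and imaged for lamellar phospholipid pits.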
For experiment [16], the target named is Estrogen receptor beta (Homo sapiens) (UniProt Q92731). The experiment can be described thus: qHTS assay to identify small molecule agonists of the estrogen receptor beta (ER-beta) signaling pathway (AID 1259377; active = well fitted activation curve with a large enough effect in the signal ratio in the repeat runs, not every such curve was filed as active; the % refers to the signal ratio; also: % is scaled to controls: 0 for no effect and ±100 for the full control effect). A digest of the protocol: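 qHTS in ER-beta-UAS-bla HEK293T cells: 6 hr settling, then 16 hr compound at 37C, then LiveBLAzer substrate 2 h at RT before fluorescence reading.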

A short description of experiment [17]: qHTS assay to identify small molecule agonists of the estrogen receptor alpha (ER-alpha) signaling pathway in the presence of an antagonist - cell viability counter screen (AID 1259386).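 Also: series mostly up to about 92 µM; cells exposed to compounds for 22 h at 37 °C before the viability read; % is scaled to controls: 0 for no effect and ±100 for the full control effect; nearly all actives have a fitted effect of over 30% in size.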 A digest of the protocol: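 Steps: 5-day stripped-FBS culture; seed and incubate 24hr; add ICI-182,780 (10.0nM final); pin 15-point compound titration; incubate 22hr at 37C; add CellTiter-Fluor at 21hr; read fluorescence.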

The target of experiment [18] is Estrogen receptor beta (Homo sapiens) (UniProt Q92731). The experiment can be described thus: qHTS assay to identify small molecule antagonists of the estrogen receptor beta (ER-beta) signaling pathway (AID 1259378; active = well fitted inhibition curve with a large enough effect in the signal ratio in the repeat runs, not every such curve was filed as active; the % refers to the signal ratio; also: potency is read from the fitted curve at half-maximal effect). A digest of the protocol: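 ER-beta-UAS-bla HEK293T (GripTite) cells in 2% charcoal-stripped FBS medium were preincubated 6 hr at 37C, dosed with compound, then stimulated with 1 nM E2 (final) for 16 hr; beta-lactamase reporter read by B/G FRET fluorescence after 2 hr substrate loading.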

Where “and” joins values, the source holds several entries; their conditions need not be identical. Equal values may be shown once. Results filed as inconclusive are left out. Some compounds were tested as several samples or in several runs, with calls that do not always agree. Calls of active or inactive are those of the source. Unless noted, calls follow the shape of the dose curve; as a rule, active = well fitted curve in the direction sought with a large enough effect in the repeat runs; inconclusive = weak or mixed curves; inactive = no such curve, though single readings can be large; an effect the other way counts as inactive or inconclusive.

Estrogen receptor (Homo sapiens), sequence (P03372 whole entry, looked up): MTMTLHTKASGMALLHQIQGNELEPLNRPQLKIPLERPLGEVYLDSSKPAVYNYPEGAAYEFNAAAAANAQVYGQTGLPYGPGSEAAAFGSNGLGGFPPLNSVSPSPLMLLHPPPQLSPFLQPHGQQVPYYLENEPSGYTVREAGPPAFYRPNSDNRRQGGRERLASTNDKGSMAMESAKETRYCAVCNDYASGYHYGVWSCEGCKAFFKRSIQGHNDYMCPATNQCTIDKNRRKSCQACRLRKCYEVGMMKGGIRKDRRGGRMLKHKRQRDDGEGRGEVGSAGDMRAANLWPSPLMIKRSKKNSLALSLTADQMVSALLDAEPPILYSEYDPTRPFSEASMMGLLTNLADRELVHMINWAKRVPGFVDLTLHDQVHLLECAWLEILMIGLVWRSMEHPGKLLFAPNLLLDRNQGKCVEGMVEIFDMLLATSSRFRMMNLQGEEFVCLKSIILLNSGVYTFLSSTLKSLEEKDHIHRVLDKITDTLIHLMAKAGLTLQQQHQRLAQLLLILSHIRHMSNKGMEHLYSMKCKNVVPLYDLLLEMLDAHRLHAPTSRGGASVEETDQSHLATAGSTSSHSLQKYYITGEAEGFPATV
Progesterone receptor (Homo sapiens), sequence (P06401 whole entry, looked up): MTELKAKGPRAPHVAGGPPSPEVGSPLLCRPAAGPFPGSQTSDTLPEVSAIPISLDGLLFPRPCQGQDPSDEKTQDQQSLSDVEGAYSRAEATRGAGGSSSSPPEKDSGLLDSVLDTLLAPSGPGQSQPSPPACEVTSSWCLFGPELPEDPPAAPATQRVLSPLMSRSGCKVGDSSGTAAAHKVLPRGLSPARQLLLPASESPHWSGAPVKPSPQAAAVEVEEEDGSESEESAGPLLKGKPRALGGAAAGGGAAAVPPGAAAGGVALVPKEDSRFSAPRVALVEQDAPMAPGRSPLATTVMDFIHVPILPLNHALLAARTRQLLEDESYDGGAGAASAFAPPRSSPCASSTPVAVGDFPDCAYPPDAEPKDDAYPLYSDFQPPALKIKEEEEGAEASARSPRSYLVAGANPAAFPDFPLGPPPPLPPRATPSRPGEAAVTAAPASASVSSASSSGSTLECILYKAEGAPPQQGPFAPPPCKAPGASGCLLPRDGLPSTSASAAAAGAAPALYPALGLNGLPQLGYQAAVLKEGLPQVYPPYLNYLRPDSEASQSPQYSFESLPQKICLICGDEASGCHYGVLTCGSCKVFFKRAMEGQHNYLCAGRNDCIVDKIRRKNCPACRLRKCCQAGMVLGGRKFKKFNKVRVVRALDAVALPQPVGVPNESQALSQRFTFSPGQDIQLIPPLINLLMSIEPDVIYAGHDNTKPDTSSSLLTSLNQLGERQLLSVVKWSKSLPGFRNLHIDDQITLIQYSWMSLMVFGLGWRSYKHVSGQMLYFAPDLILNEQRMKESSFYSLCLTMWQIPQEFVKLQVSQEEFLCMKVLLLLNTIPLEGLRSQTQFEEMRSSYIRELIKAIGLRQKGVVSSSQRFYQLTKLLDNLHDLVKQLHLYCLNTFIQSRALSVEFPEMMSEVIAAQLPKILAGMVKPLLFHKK
Thyrotropin receptor (Homo sapiens), sequence (P16473 whole entry, looked up): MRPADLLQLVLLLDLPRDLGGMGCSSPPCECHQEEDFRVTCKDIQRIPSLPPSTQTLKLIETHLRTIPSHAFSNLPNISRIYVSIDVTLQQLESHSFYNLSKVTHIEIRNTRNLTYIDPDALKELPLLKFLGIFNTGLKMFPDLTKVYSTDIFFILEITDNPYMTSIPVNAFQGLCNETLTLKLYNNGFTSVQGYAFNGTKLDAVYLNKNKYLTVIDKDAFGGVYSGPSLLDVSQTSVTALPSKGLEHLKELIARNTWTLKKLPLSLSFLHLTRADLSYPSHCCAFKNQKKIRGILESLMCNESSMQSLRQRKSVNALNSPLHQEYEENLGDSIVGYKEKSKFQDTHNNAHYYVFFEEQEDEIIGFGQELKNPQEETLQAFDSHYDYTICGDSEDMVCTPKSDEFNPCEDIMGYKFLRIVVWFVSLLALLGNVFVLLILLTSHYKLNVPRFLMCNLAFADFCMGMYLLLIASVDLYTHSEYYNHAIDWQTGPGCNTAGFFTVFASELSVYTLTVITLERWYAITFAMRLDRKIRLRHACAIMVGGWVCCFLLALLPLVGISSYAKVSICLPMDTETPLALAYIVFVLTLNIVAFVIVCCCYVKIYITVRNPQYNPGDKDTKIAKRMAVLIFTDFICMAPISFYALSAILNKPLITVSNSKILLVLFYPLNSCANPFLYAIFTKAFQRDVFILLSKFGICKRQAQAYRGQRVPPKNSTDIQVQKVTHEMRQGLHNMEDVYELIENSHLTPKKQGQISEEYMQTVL
Estrogen receptor beta (Homo sapiens), sequence (Q92731 whole entry, looked up): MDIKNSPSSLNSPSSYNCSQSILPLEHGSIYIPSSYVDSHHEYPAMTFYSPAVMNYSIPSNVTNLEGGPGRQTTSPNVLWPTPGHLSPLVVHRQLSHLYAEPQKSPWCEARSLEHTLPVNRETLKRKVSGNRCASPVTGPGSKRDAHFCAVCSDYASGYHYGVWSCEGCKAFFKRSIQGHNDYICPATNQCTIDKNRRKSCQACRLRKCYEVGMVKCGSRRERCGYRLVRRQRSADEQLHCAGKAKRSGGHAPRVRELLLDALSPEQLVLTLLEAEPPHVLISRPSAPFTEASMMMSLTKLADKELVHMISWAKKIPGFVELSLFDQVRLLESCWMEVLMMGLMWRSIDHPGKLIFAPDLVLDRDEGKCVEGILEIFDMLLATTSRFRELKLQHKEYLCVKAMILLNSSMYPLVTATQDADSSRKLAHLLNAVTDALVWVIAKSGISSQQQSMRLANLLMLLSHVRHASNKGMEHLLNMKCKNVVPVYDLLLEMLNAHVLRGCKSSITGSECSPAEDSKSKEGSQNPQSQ

As to `CC(=O)CC(C)=O`, the Potency entry in [1], in [2], in [3], in experiment [4], in experiment [5] and in [6] was “inactive” throughout. Also, the Potency result in experiment [7], in experiment [8], in [9], in experiment [10], in experiment [11] and in [12] was “inactive” in each case. Further, the Potency entry in experiment [13] and in [14] was “inactive” in each case.

`CNCCC(Oc1ccc(C(F)(F)F)cc1)c1ccccc1` (centres undefined): the Potency was 10 µM (active) in experiment [15]; 60.3 µM (active) and 29.8 µM (active) in [4]; 26.9 µM (active) and 29.8 µM (active) in experiment [5]; 15.2 µM (active) in experiment [7]; 53.8 µM (active) and 26.6 µM (active) in [8]; 26.9 µM (active) and 13.3 µM (active) in experiment [9]. Also, the Potency in [10] is 24 µM (active) and 11.9 µM (active); in experiment [13], 67.7 µM (active) and inactive. Besides, the Potency result in [2], in experiment [3], in [6], in experiment [12] and in experiment [17] was “inactive” in each case. Besides, in experiment [16], the molecule was classed as inactive.

Regarding `O=C1Nc2ccccc2C1(c1ccc(O)cc1)c1ccc(O)cc1`, the Potency in [1] is 486 nM (active) and 237 nM (active); in experiment [5], 48.6 µM (active); in [7], 34.4 µM (active); in [18] it was 27.3 µM (active) and 18.8 µM (active). In addition, the Potency result in experiment [2], in experiment [3], in experiment [6], in experiment [9], in [10] and in experiment [11] was “inactive” each time. The Potency entry in experiment [12], in experiment [13] and in experiment [14] was “inactive” each time. Besides, in experiment [16], the result was inactive.

As for `Nc1nc2ccccc2[nH]1`, the Potency entry in experiment [1], in experiment [3], in experiment [4], in experiment [5], in [6] and in experiment [7] was “inactive” in each case. Further, the Potency result in [9], in experiment [10], in experiment [11], in experiment [12], in experiment [13] and in experiment [17] was “inactive” in each case.

With `c1cc(C(c2ccc(OCC3CO3)cc2)C(c2ccc(OCC3CO3)cc2)c2ccc(OCC3CO3)cc2)ccc1OCC1CO1` (centres undefined), the Potency result in experiment [1], in experiment [2], in experiment [3], in experiment [4], in experiment [5] and in [6] was “inactive” in each case. Further, the Potency result in [7], in [10], in [11], in [12], in experiment [13] and in experiment [17] was “inactive” in each case. Further, the Potency result in [14] is “inactive”.

Consider `CC(C)C(=O)c1c(C(C)C)nn2ccccc12`, for which the PLD induction in experiment [15] was -2.74% [at 7.66 µM] (inactive). The Potency entry in experiment [2], in experiment [3], in [4], in experiment [5], in experiment [6] and in experiment [8] was “inactive” each time. Moreover, the Potency entry in [9], in experiment [10], in experiment [17] and in [14] was “inactive” each time.

Regarding `O=C1CC2(CCCC2)CC(=O)N1CCCCN1CCN(c2ncccn2)CC1`, the Potency entry in [2], in [3], in experiment [5], in experiment [6], in experiment [8] and in experiment [10] was “inactive” each time. Moreover, the Potency entry in experiment [12], in experiment [13], in [17] and in experiment [14] was “inactive” throughout. The Potency was 19.3 µM (active) and inactive in experiment [7]; 4.86 µM (active) in experiment [9].

For the molecule `CCOC(=O)C(C)C(C)=O` (centres undefined), the Potency entry in experiment [2], in experiment [3], in [5], in [6], in experiment [7] and in [9] was “inactive” each time. Also, the Potency entry in experiment [10], in [12], in experiment [13], in experiment [17] and in [14] was “inactive” each time. Also, the molecule was called inactive in experiment [16].

`CCC(CO)(CO)COCC(CC)(CO)CO`: the Potency result in [3], in [4], in experiment [5], in experiment [6], in experiment [7] and in [8] was “inactive” each time. Besides, the Potency result in [9], in [10], in [12], in experiment [13], in [17] and in [14] was “inactive” each time. Also, the call in [16] was inactive.

Consider `c1ccc2n[nH]nc2c1`, for which the Potency entry in experiment [2], in experiment [3], in experiment [4], in experiment [5], in experiment [6] and in experiment [7] was “inactive” in each case. The Potency result in experiment [9], in experiment [10], in experiment [12], in [13], in experiment [17] and in experiment [14] was “inactive” in each case. Besides, the result in experiment [16] was inactive.

Consider `NNCCc1ccccc1`, for which the Potency entry in experiment [15], in experiment [2], in [3], in [5], in experiment [7] and in [8] was “inactive” throughout. For the same molecule, the Potency result in [9], in [10], in experiment [12], in [13] and in experiment [14] was “inactive” throughout.

Take `CCCN[C@H]1CCc2nc(N)sc2C1`: the Potency entry in experiment [15], in experiment [3], in experiment [5], in experiment [6], in experiment [7] and in experiment [9] was “inactive” in each case. In addition, the Potency entry in experiment [10], in experiment [12], in [13], in experiment [17] and in [14] was “inactive” each time.

For `Nc1cc(S(=O)(=O)O)cc2cc(S(=O)(=O)O)cc(O)c12`, the Potency entry in experiment [2], in [3], in [4], in experiment [6], in experiment [7] and in [10] was “inactive” each time. For the same molecule, the Potency entry in experiment [14] was “inactive”. For the same molecule, the Potency result in experiment [8] is “inactive and 27.3 µM (active)”; in [9], “inactive and 4.33 µM (active)”.
